# Screens deposited in PubChem BioAssay by National Center for Advancing Translational Sciences (NCATS).
# TGFb inhibitor: TGF-b pathway inhibition | HepG2 CAGA-GFP TGF-b/SMAD3 reporter, GFP fluorescence, 18 h; TGF-beta stimulated, 500 pg/mL final | Potency, µM (titrated, usually from 46.1 µM), inactives show at the top dose activity, negative = inhibition, most hits filed as inhibitors | hit rate 1.2% among 410,000; note: % is set by controls: 0 for no effect and ±100 for the full control effect; nearly all actives have a fitted effect of over 65% in size
#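 GFP signal (ex488/em500-530) from TGF-beta-stimulated HEPG2 CAGA-GFP cells, 500 pg/mL final, 18 h at 37 degrees C in DMEM plus 1% FBS, normalized to unstimulated and DMSO-stimulated controls.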
# HepG2 tox: kills HepG2 cells in TGF-b inhibitor counter-screen. AID 588856. Potency, µM (doses to about 46.1 µM), without a hit: top-dose activity change, negative = cytotoxicity, actives largely listed as cytotoxic. hit rate 0.76% among 410,000. HepG2 CAGA-GFP viability, ATP luminescence, 18 h
#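 CellTiter-Glo luminescence gave cytotoxicity after 18 hours at 37 degrees C. The cells were HepG2 CAGA-GFP in 1% FBS DMEM, stimulated with 500 pg/mL TGF-beta after compound addition. %Activity was normalised to no-cell wells (complete cell-killing) and DMSO (no toxicity), and curves were fitted and classified.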
# ATXN viability: reduces viability in counter-screen for ATXN expression inhibitors; S2 cells (HEK-293 line with an ATXN2-luciferase reporter) viability, CellTiter-Fluor protease fluorescence, 24 h; Potency, µM (titrated, usually from 56.7 µM), usual class: cytotoxic; hit rate 0.49% among 400,000; note: nearly all actives have a fitted effect of over 40% in size
# TDP1 cell noCPT: qHTS for Inhibitors of human tyrosyl-DNA phosphodiesterase 1 (TDP1): qHTS in cells in absence of CPT; DT40 Tdp1-/- hTDP1 cells, no CPT, ATP luminescence, 48 h; AID 686978, 2013; Potency, µM (doses to about 46.2 µM), for inactives: at the highest dose activity change, negative = growth inhibition, hits mostly inhibitors; hit rate 15% among 420,000; note: % is set by controls: 0 for no effect and ±100 for the full control effect; nearly all actives have a fitted effect of over 55% in size
#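 Seeded 400 DT40-hTDP1 cells/well (vehicle DMSO, no 20 nM CPT); pinned compounds; ≥48 hr at 37 °C; CellTiter-Glo luminescence as viability measure.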
# ATXN2 expr inh: ATXN2 expression inhibition. HEK-293 ATXN2-luciferase reporter, luminescence, 24 h. Potency, µM (doses to about 57 µM), for the others: at the highest dose activity change, negative = inhibition, most hits filed as inhibitors. hit rate 0.72% among 360,000; note: % is set by controls: 0 for no effect and ±100 for the full control effect; nearly all actives have a fitted effect of over 55% in size
#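 ATXN2-luciferase reporter cells (luciferase flanked by upstream and downstream ATXN2 gene portions) were treated 24 h at 37 °C with compounds at up to 57 uM. SteadyGlo luminescence gave expression; GF-AFC fluorescence gave viability.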
# TDP1 cell CPT: growth inhibition of DT40 Tdp1-/-;hTDP1 cells with camptothecin (screen for TDP1 inhibitors) | Potency, µM (top dose mostly 46.2 µM), for the others: at the top dose activity change, negative = growth inhibition, actives largely listed as inhibitors | hit rate 12% among 420,000 | chicken DT40 Tdp1-/-;hTDP1 cells + 20 nM CPT, ATP luminescence, 48 h | AID 686979; note: % is set by controls: 0 for no effect and ±100 for the full control effect; nearly all actives have a fitted effect of over 55% in size
#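 Cell growth measured by CellTiter-Glo luminescence after a minimum 48 h, 37 C compound exposure with 20 nM CPT in Tdp1-knockout DT40 cells stably expressing hTDP1, seeded 400/well; qHTS titration format.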
# * = called active by the depositor; i = inactive; ? = inconclusive; . = not tested or not shown; ! = not confirmed by another sample; [ ] = another dose, or the depositor's remark. Most compounds without a hit are left out; they make up all but 17% or so of the library. Calls come from the whole dose curve; as a rule, active = well fitted curve in the direction sought with a large enough effect; inconclusive = small, poorly fitted or top-dose-only effect, or another doubt; inactive = no such curve, though single readings can be large; an effect the other way counts as inactive or inconclusive. Potency is the fitted concentration of half-maximal effect.
SMILES,TGFb inhibitor,HepG2 tox,ATXN viability,TDP1 cell noCPT,ATXN2 expr inh,TDP1 cell CPT
COc1ccc([C@@H]2CC=C(C(=O)O)[C@H](c3ccc(C)cc3)N2S(=O)(=O)c2ccc(C)cc2)cc1OC,-3%,-3%,i,-1%,0%,7%
CCOc1cc(CNCc2cccs2)cc(Br)c1OC,-3%,-32%,i,?,-13%,?
C[C@@H]1CCO[C@H]2Cn3cc(C(=O)NCc4ccc(F)cc4F)c(=O)c(O)c3C(=O)N12,.,.,.,.,19%,.
N#CC(=Cc1ccc(-c2ccccc2)cc1)C(=O)c1ccccc1,-28%,-40%,i,-24%,9%,?
CCCN1C2CCCC1CC(NC(=O)c1ccccc1OC)C2 (stereo not given),-16%,-18%,i,3%,5%,-3%
C#CC(=O)N(c1ccc(OC)cc1OC)C(C(=O)NC1CCCC1)c1cccs1 (stereo not given),?,-52%,.,2.1µM*,1.8µM*,?
CCOc1ccc(CCNC(=O)c2ccc(-c3nc(CSc4ccc(C)cc4)c(C)o3)cc2)cc1,-19%,6%,i,-5%,11%,-2%
Cc1ccc(S(=O)(=O)N(C)C[C@@H]2OCc3cnnn3CCCC(=O)N([C@H](C)CO)C[C@@H]2C)cc1,2%,2%,i,-22%,4%,-16%
COc1ccccc1C=NN1C(=O)CSC1=S,-11%,-2%,i,-16%,1%,?
COc1cc(OC)cc(-c2nc3nc(C)c(CCC(=O)Nc4cc(F)ccc4F)c(C)n3n2)c1,-4%,-11%,i,8.2µM*,-2%,?
COc1cccc(-c2nn(C)c3sc(C(=O)NCc4ccc5c(c4)OCO5)cc23)c1,-9%,-31%,i,?,-2%,13µM*
CCCCCC(=O)NC(NC(=S)N1CCOCC1)C(Cl)(Cl)Cl (stereo not given),?,-31%,i,?,3%,?
CC1C(=O)N(Cc2cn(CC3CCCCC3)nn2)CCS(=O)(=O)N1Cc1ccc(-c2ccc(Cl)cc2)cc1 (stereo not given),?,-3%,?,8.2µM*,?,16µM*
CC(CCN1CCC(CN2C(=O)C(=O)NC[C@@H]2Cc2ccccc2)CC1)c1ccccc1 (stereo not given in full),0%,4%,i,0%,18%,9%
c1ccc2cnccc2c1,-1%,6%,.,-5%,.,0%
CNc1ccc(Cl)cc1S(=O)(=O)c1ccccc1[N+](=O)[O-],?,-16%,i,15µM*,?,-58%
COc1ccc(OC)c(NC(=O)CN(c2ccc(C)cc2)S(=O)(=O)c2c(C)noc2C)c1,4%,-26%,i,?,-14%,?
Cc1ccccc1-c1cccc(CN2CCc3nnc(C(NS(C)(=O)=O)C(C)C)n3CC2)c1 (stereo not given),.,.,i,?,.,-9%[9.04 µM]
CC(CCc1ccccc1)NC(=O)c1ccc(-n2cncn2)c([N+](=O)[O-])c1 (stereo not given),-3%,4%,i,-13%,-1%,1%
CC1CCCC(C)N1CCCNC(=O)c1ccc2nc(N3CCCCC3)sc2c1 (stereo not given),-2%,-28%,i,-18%,43%,-1%
CNC(=S)N1N=C(c2ccc(C)cc2)CC1c1ccc(Br)cc1 (stereo not given),-22%,2%,?,7.3µM*,5%,10µM*
O=C(NCCOCCn1c(=O)oc2ccccc21)Nc1cccc(Cl)c1,?,-28%,?,8.2µM*,?,7.3µM*
CC(C)(C)c1ccc(-c2cc(C(=O)NNC(=O)Nc3ccccc3)c3ccccc3n2)cc1,0%,-52%,i,21µM*,94%,?
CN1CCc2cc3c(c4c2[C@H]1[C@H](O)c1ccccc1-4)OCO3,?,-10%,?,?,?,18µM*
Cn1c(=O)c2c(ncn2CC(=O)OCC(=O)c2ccc(Br)cc2)n(C)c1=O,-17%,-13%,i,26µM*,.,16µM*
SMILES,TGFb inhibitor,HepG2 tox,ATXN viability,TDP1 cell noCPT,ATXN2 expr inh,TDP1 cell CPT
Cc1ccc(/C=N/NC(=O)c2cc(-c3cccnc3)nc3ccccc23)cc1,?,3%,i,1.5µM*,-23%,2.1µM*
O=C(Nc1cccc(-n2cccn2)c1)C1CCCN(Cc2ccccc2F)C1 (stereo not given),-4%,-32%,i,?,-12%,21µM*
O=C(Nc1ccc2nc(-c3ccco3)[nH]c2c1)c1cccs1,-1%,-28%,i,?,6%,21µM*
CC(=O)N1CCN(C(=O)c2ccc(Oc3ccccc3)cc2)CC1,-10%,3%,i,-2%,-5%,3%
COc1cc(C(=O)N2CCCC(c3cc(C(=O)NCc4ccc(F)cc4)no3)C2)cc(OC)c1C (stereo not given),?,-54%,?,?,?,23µM*
CCOC(=O)c1c(C)[nH]c(CCC(=O)Nc2ccccc2C(F)(F)F)c1C,-9%,-2%,.,?,.,?
COc1ccccc1N(CC(=O)N1CCCC1)S(=O)(=O)c1cc([N+](=O)[O-])ccc1Cl,-4%,0%,?,?,-19%,16µM*
COc1ccc(-n2c(NCCN(C)C)nc3sc4c(c3c2=O)CCCCC4)cc1,4%,-39%,?,16µM*,?,?
Cc1cccc(-c2nnc3sc(-c4ccccc4)nn23)c1,27%,-1%,?,13µM*,16%,20µM*
COCCn1c(C)cc(C(=O)CSc2nc(C)c(C)c(C)n2)c1C,-5%,-1%,i,23µM*,-4%,29µM*
COc1ccc(NC(=O)C2Cc3c(-c4ccccc4Oc4ccccc4)ccnc3O2)cn1 (stereo not given),?,-31%,i,15µM*,?,15µM*
COc1ccc(/C=N/c2c(-c3ccc(OC)cc3)nc3n2CCS3)cc1,32%,1%,?,16µM*,0%,?
O=C(Nc1cccc(F)c1)c1cc(S(=O)(=O)N2CCC(C(=O)O)CC2)ccc1F,-5%,8%,i,0%,-10%,-3%
